# Source: PMC11062922 (Nature Chemical Biology, 2023)
# Where two headings read alike, the source gives them in different places.
# Experiments:
# PDGFRB = conditions: read-out: apparent Kd; compound concentrations:100 nM and 1000 nM (sheet 'Lestaurtinib' of Supplementary Table 1),run:Lestaurtinib_03260_R2,Plate:MR033; n = 1
# PRKAA1 = conditions: read-out: apparent Kd, n = 1
# PRKAG1 = conditions: read-out: apparent Kd, n = 1
# PRKD1 = conditions: read-out: apparent Kd, n = 1
# [1] = compound concentrations:100 nM and 1000 nM (sheet 'Lestaurtinib' of Supplementary Table 1),run:Lestaurtinib_02339_R2,Plate:MR001
# [2] = compound concentrations:100 nM and 1000 nM (sheet 'Lestaurtinib' of Supplementary Table 1),run:Lestaurtinib_02339_R3,Plate:MR001
# [3] = compound concentrations:100 nM and 1000 nM (sheet 'Lestaurtinib' of Supplementary Table 1),run:Lestaurtinib_02367_R3,Plate:MR003
# [4] = compound concentrations:100 nM and 1000 nM (sheet 'Lestaurtinib' of Supplementary Table 1),run:Lestaurtinib_02381_R1,Plate:MR004
# [5] = compound concentrations:100 nM and 1000 nM (sheet 'Lestaurtinib' of Supplementary Table 1),run:Lestaurtinib_02381_R3,Plate:MR004
# [6] = compound concentrations:100 nM and 1000 nM (sheet 'Lestaurtinib' of Supplementary Table 1),run:Lestaurtinib_02422_R1,Plate:MR006
# [7] = compound concentrations:100 nM and 1000 nM (sheet 'Lestaurtinib' of Supplementary Table 1),run:Lestaurtinib_02437_R3,Plate:MR007
# [8] = compound concentrations:100 nM and 1000 nM (sheet 'Lestaurtinib' of Supplementary Table 1),run:Lestaurtinib_02438_R3,Plate:MR008
# [9] = compound concentrations:100 nM and 1000 nM (sheet 'Lestaurtinib' of Supplementary Table 1),run:Lestaurtinib_02443_R3,Plate:MR009
# [10] = compound concentrations:100 nM and 1000 nM (sheet 'Lestaurtinib' of Supplementary Table 1),run:Lestaurtinib_02473_R2,Plate:MR010
# [11] = compound concentrations:100 nM and 1000 nM (sheet 'Lestaurtinib' of Supplementary Table 1),run:Lestaurtinib_02473_R3,Plate:MR010
# [12] = compound concentrations:100 nM and 1000 nM (sheet 'Lestaurtinib' of Supplementary Table 1),run:Lestaurtinib_02482_R2,Plate:MR011
# [13] = compound concentrations:100 nM and 1000 nM (sheet 'Lestaurtinib' of Supplementary Table 1),run:Lestaurtinib_02487_R1,Plate:MR012
# [14] = compound concentrations:100 nM and 1000 nM (sheet 'Lestaurtinib' of Supplementary Table 1),run:Lestaurtinib_02566_R3,Plate:MR014
# [15] = compound concentrations:100 nM and 1000 nM (sheet 'Lestaurtinib' of Supplementary Table 1),run:Lestaurtinib_02584_R2,Plate:MR017
# [16] = compound concentrations:100 nM and 1000 nM (sheet 'Lestaurtinib' of Supplementary Table 1),run:Lestaurtinib_02606_R2,Plate:MR019
# [17] = compound concentrations:100 nM and 1000 nM (sheet 'Lestaurtinib' of Supplementary Table 1),run:Lestaurtinib_02624_R3,Plate:MR020
# [18] = compound concentrations:100 nM and 1000 nM (sheet 'Lestaurtinib' of Supplementary Table 1),run:Lestaurtinib_02724_R3,Plate:MR021
# [19] = compound concentrations:100 nM and 1000 nM (sheet 'Lestaurtinib' of Supplementary Table 1),run:Lestaurtinib_02752_R3,Plate:MR025
# [20] = compound concentrations:100 nM and 1000 nM (sheet 'Lestaurtinib' of Supplementary Table 1),run:Lestaurtinib_02768_R3,Plate:MR028
# [21] = compound concentrations:100 nM and 1000 nM (sheet 'Lestaurtinib' of Supplementary Table 1),run:Lestaurtinib_02896_R3,Plate:MR030
# [22] = compound concentrations:100 nM and 1000 nM (sheet 'Lestaurtinib' of Supplementary Table 1),run:Lestaurtinib_02364_R3,Plate:MR002
# [23] = compound concentrations:100 nM and 1000 nM (sheet 'Lestaurtinib' of Supplementary Table 1),run:Lestaurtinib_02601_R1,Plate:MR018
substance,measurement,setting,value
Lestaurtinib,potency estimated from few doses,PDGFRB,1930 nM
same,potency estimated from few doses,PRKAA1; [1],860 nM
same,potency estimated from few doses,PRKAA1; [2],1330 nM
same,potency estimated from few doses,"PRKAA1; compound concentrations:100 nM and 1000 nM (sheet 'Lestaurtinib' of Supplementary Table 1),run:Lestaurtinib_02364_R2,Plate:MR002",936 nM
same,potency estimated from few doses,PRKAA1; [3],951 nM
same,potency estimated from few doses,PRKAA1; [4],919 nM
same,potency estimated from few doses,"PRKAA1; compound concentrations:100 nM and 1000 nM (sheet 'Lestaurtinib' of Supplementary Table 1),run:Lestaurtinib_02381_R2,Plate:MR004",900 nM
same,potency estimated from few doses,PRKAA1; [5],952 nM
same,potency estimated from few doses,PRKAA1; [6],741 nM
same,potency estimated from few doses,PRKAA1; [7],79.1 nM
same,potency estimated from few doses,"PRKAA1; compound concentrations:100 nM and 1000 nM (sheet 'Lestaurtinib' of Supplementary Table 1),run:Lestaurtinib_02438_R1,Plate:MR008",898 nM
same,potency estimated from few doses,PRKAA1; [8],1600 nM
same,potency estimated from few doses,PRKAA1; [9],762 nM
same,potency estimated from few doses,PRKAA1; [10],944 nM
same,potency estimated from few doses,PRKAA1; [11],74.3 nM
same,potency estimated from few doses,"PRKAA1; compound concentrations:100 nM and 1000 nM (sheet 'Lestaurtinib' of Supplementary Table 1),run:Lestaurtinib_02482_R1,Plate:MR011",1130 nM
same,potency estimated from few doses,PRKAA1; [12],1490 nM
same,potency estimated from few doses,PRKAA1; [13],253 nM
same,potency estimated from few doses,"PRKAA1; compound concentrations:100 nM and 1000 nM (sheet 'Lestaurtinib' of Supplementary Table 1),run:Lestaurtinib_02487_R3,Plate:MR012",737 nM
same,potency estimated from few doses,PRKAA1; [14],1310 nM
same,potency estimated from few doses,"PRKAA1; compound concentrations:100 nM and 1000 nM (sheet 'Lestaurtinib' of Supplementary Table 1),run:Lestaurtinib_02572_R1,Plate:MR015",904 nM
same,potency estimated from few doses,PRKAA1; [15],1310 nM
same,potency estimated from few doses,PRKAA1; [16],1490 nM
same,potency estimated from few doses,PRKAA1; [17],1310 nM
same,potency estimated from few doses,PRKAA1; [18],883 nM
same,potency estimated from few doses,"PRKAA1; compound concentrations:100 nM and 1000 nM (sheet 'Lestaurtinib' of Supplementary Table 1),run:Lestaurtinib_02748_R1,Plate:MR024",858 nM
same,potency estimated from few doses,"PRKAA1; compound concentrations:100 nM and 1000 nM (sheet 'Lestaurtinib' of Supplementary Table 1),run:Lestaurtinib_02748_R2,Plate:MR024",956 nM
same,potency estimated from few doses,"PRKAA1; compound concentrations:100 nM and 1000 nM (sheet 'Lestaurtinib' of Supplementary Table 1),run:Lestaurtinib_02752_R1,Plate:MR025",1360 nM
same,potency estimated from few doses,PRKAA1; [19],1210 nM
same,potency estimated from few doses,"PRKAA1; compound concentrations:100 nM and 1000 nM (sheet 'Lestaurtinib' of Supplementary Table 1),run:Lestaurtinib_02766_R1,Plate:MR027",1580 nM
same,potency estimated from few doses,"PRKAA1; compound concentrations:100 nM and 1000 nM (sheet 'Lestaurtinib' of Supplementary Table 1),run:Lestaurtinib_02766_R3,Plate:MR027",1320 nM
same,potency estimated from few doses,"PRKAA1; compound concentrations:100 nM and 1000 nM (sheet 'Lestaurtinib' of Supplementary Table 1),run:Lestaurtinib_02768_R1,Plate:MR028",932 nM
same,potency estimated from few doses,PRKAA1; [20],921 nM
same,potency estimated from few doses,"PRKAA1; compound concentrations:100 nM and 1000 nM (sheet 'Lestaurtinib' of Supplementary Table 1),run:Lestaurtinib_02896_R1,Plate:MR030",784 nM
same,potency estimated from few doses,"PRKAA1; compound concentrations:100 nM and 1000 nM (sheet 'Lestaurtinib' of Supplementary Table 1),run:Lestaurtinib_02896_R2,Plate:MR030",1130 nM
same,potency estimated from few doses,PRKAA1; [21],931 nM
same,potency estimated from few doses,"PRKAA1; compound concentrations:100 nM and 1000 nM (sheet 'Lestaurtinib' of Supplementary Table 1),run:Lestaurtinib_03172_R1,Plate:MR031",1570 nM
same,potency estimated from few doses,"PRKAA1; compound concentrations:100 nM and 1000 nM (sheet 'Lestaurtinib' of Supplementary Table 1),run:Lestaurtinib_03172_R2,Plate:MR031",1330 nM
same,potency estimated from few doses,PRKAG1; [1],584 nM
same,potency estimated from few doses,PRKAG1; [2],531 nM
same,potency estimated from few doses,PRKAG1; [22],1000 nM
same,potency estimated from few doses,PRKAG1; [3],887 nM
same,potency estimated from few doses,PRKAG1; [4],712 nM
same,potency estimated from few doses,PRKAG1; [5],611 nM
same,potency estimated from few doses,"PRKAG1; compound concentrations:100 nM and 1000 nM (sheet 'Lestaurtinib' of Supplementary Table 1),run:Lestaurtinib_02407_R1,Plate:MR005",924 nM
same,potency estimated from few doses,"PRKAG1; compound concentrations:100 nM and 1000 nM (sheet 'Lestaurtinib' of Supplementary Table 1),run:Lestaurtinib_02407_R2,Plate:MR005",928 nM
same,potency estimated from few doses,"PRKAG1; compound concentrations:100 nM and 1000 nM (sheet 'Lestaurtinib' of Supplementary Table 1),run:Lestaurtinib_02407_R3,Plate:MR005",1150 nM
same,potency estimated from few doses,PRKAG1; [6],131 nM
same,potency estimated from few doses,"PRKAG1; compound concentrations:100 nM and 1000 nM (sheet 'Lestaurtinib' of Supplementary Table 1),run:Lestaurtinib_02437_R2,Plate:MR007",1340 nM
same,potency estimated from few doses,PRKAG1; [7],83.7 nM
same,potency estimated from few doses,PRKAG1; [8],1600 nM
same,potency estimated from few doses,PRKAG1; [9],935 nM
same,potency estimated from few doses,PRKAG1; [10],859 nM
same,potency estimated from few doses,PRKAG1; [11],835 nM
same,potency estimated from few doses,PRKAG1; [12],1580 nM
same,potency estimated from few doses,PRKAG1; [13],365 nM
same,potency estimated from few doses,PRKAG1; [14],79.5 nM
same,potency estimated from few doses,"PRKAG1; compound concentrations:100 nM and 1000 nM (sheet 'Lestaurtinib' of Supplementary Table 1),run:Lestaurtinib_02584_R1,Plate:MR017",798 nM
same,potency estimated from few doses,PRKAG1; [15],936 nM
same,potency estimated from few doses,PRKAG1; [23],963 nM
same,potency estimated from few doses,PRKAG1; [16],1240 nM
same,potency estimated from few doses,"PRKAG1; compound concentrations:100 nM and 1000 nM (sheet 'Lestaurtinib' of Supplementary Table 1),run:Lestaurtinib_02624_R2,Plate:MR020",876 nM
same,potency estimated from few doses,PRKAG1; [17],1320 nM
same,potency estimated from few doses,"PRKAG1; compound concentrations:100 nM and 1000 nM (sheet 'Lestaurtinib' of Supplementary Table 1),run:Lestaurtinib_02748_R3,Plate:MR024",1790 nM
same,potency estimated from few doses,"PRKAG1; compound concentrations:100 nM and 1000 nM (sheet 'Lestaurtinib' of Supplementary Table 1),run:Lestaurtinib_02752_R2,Plate:MR025",818 nM
same,potency estimated from few doses,PRKAG1; [19],954 nM
same,potency estimated from few doses,"PRKAG1; compound concentrations:100 nM and 1000 nM (sheet 'Lestaurtinib' of Supplementary Table 1),run:Lestaurtinib_02768_R2,Plate:MR028",1540 nM
same,potency estimated from few doses,PRKAG1; [20],852 nM
same,potency estimated from few doses,"PRKAG1; compound concentrations:100 nM and 1000 nM (sheet 'Lestaurtinib' of Supplementary Table 1),run:Lestaurtinib_02795_R2,Plate:MR022",1330 nM
same,potency estimated from few doses,"PRKAG1; compound concentrations:100 nM and 1000 nM (sheet 'Lestaurtinib' of Supplementary Table 1),run:Lestaurtinib_02802_R1,Plate:MR029",1150 nM
same,potency estimated from few doses,"PRKAG1; compound concentrations:100 nM and 1000 nM (sheet 'Lestaurtinib' of Supplementary Table 1),run:Lestaurtinib_02802_R2,Plate:MR029",1430 nM
same,potency estimated from few doses,PRKAG1; [21],700 nM
same,potency estimated from few doses,"PRKAG1; compound concentrations:100 nM and 1000 nM (sheet 'Lestaurtinib' of Supplementary Table 1),run:Lestaurtinib_03252_R1,Plate:MR032",744 nM
same,potency estimated from few doses,"PRKAG1; compound concentrations:100 nM and 1000 nM (sheet 'Lestaurtinib' of Supplementary Table 1),run:Lestaurtinib_03260_R1,Plate:MR033",860 nM
same,potency estimated from few doses,"PRKAG1; compound concentrations:100 nM and 1000 nM (sheet 'Lestaurtinib' of Supplementary Table 1),run:Lestaurtinib_03260_R2,Plate:MR033",760 nM
same,potency estimated from few doses,PRKD1; [22],131 nM
same,potency estimated from few doses,"PRKD1; compound concentrations:100 nM and 1000 nM (sheet 'Lestaurtinib' of Supplementary Table 1),run:Lestaurtinib_02443_R2,Plate:MR009",226 nM
same,potency estimated from few doses,PRKD1; [9],271 nM
same,potency estimated from few doses,"PRKD1; compound concentrations:100 nM and 1000 nM (sheet 'Lestaurtinib' of Supplementary Table 1),run:Lestaurtinib_02473_R1,Plate:MR010",248 nM
same,potency estimated from few doses,PRKD1; [10],235 nM
same,potency estimated from few doses,"PRKD1; compound concentrations:100 nM and 1000 nM (sheet 'Lestaurtinib' of Supplementary Table 1),run:Lestaurtinib_02496_R2,Plate:MR013",47.1 nM
same,potency estimated from few doses,"PRKD1; compound concentrations:100 nM and 1000 nM (sheet 'Lestaurtinib' of Supplementary Table 1),run:Lestaurtinib_02566_R1,Plate:MR014",253 nM
same,potency estimated from few doses,PRKD1; [15],206 nM
same,potency estimated from few doses,"PRKD1; compound concentrations:100 nM and 1000 nM (sheet 'Lestaurtinib' of Supplementary Table 1),run:Lestaurtinib_02584_R3,Plate:MR017",278 nM
same,potency estimated from few doses,PRKD1; [23],99.8 nM
same,potency estimated from few doses,"PRKD1; compound concentrations:100 nM and 1000 nM (sheet 'Lestaurtinib' of Supplementary Table 1),run:Lestaurtinib_02606_R1,Plate:MR019",131 nM
same,potency estimated from few doses,"PRKD1; compound concentrations:100 nM and 1000 nM (sheet 'Lestaurtinib' of Supplementary Table 1),run:Lestaurtinib_02606_R3,Plate:MR019",135 nM
same,potency estimated from few doses,PRKD1; [18],41.4 nM
